Assay outcomes deposited in PubChem by several laboratories.
14-3-3 Bad inh – inhibitors of 14-3-3 zeta/Bad binding, primary screen, biochemical, TR-FRET, bovine 14-3-3 zeta. 14-3-3 protein zeta/delta (Bos taurus), P63103. TR-FRET 14-3-3zeta/Dy647-pBad peptide displacement, 1 h. inhibition, % at 21.7 µM. 220,000 tested, 0.71% active. AID 781, 2007;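 active means inhibition above about 70%, limit read from the data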;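 further: 0% = full 14-3-3 plus peptide FRET controls and 100% = background without 14-3-3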
Target sequence (P63103 whole entry, looked up): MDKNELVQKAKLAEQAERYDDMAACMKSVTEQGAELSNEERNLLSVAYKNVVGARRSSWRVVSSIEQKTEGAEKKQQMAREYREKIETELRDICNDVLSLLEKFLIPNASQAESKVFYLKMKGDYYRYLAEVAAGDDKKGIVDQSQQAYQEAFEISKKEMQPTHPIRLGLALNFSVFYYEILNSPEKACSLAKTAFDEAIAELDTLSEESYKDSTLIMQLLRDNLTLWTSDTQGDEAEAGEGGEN
dFosB act – activators of delta FosB homodimer, primary screen, biochemical, fluorescence polarization, TAMRA-CDK5 oligo, single point. Protein FosB (Mus musculus), P13346. purified delta FosB; percent of positive-control signal above neutral wells. activation, % at 25 µM. 340,000 tested, 0.99% active. AID 493131, 2011;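 active means mean activation above about 17%, with every replicate also reaching it, limit read from the data, passing the limit was not always enough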
Target sequence (P13346 whole entry, looked up): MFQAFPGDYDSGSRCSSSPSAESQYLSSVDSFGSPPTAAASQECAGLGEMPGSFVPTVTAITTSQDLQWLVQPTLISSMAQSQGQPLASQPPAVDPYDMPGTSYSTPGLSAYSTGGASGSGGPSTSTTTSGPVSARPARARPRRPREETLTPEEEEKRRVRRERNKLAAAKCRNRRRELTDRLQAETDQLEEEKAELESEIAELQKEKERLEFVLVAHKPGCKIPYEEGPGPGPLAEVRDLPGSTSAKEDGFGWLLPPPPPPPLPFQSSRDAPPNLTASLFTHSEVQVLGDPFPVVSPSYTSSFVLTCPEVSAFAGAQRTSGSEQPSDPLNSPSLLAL
NCF1 inh – p47phox/p22phox peptide binding inhibitors, primary screen, biochemical, uHTS, NADPH oxidase regulatory subunit; 220,000 tested, 0.53% active; fluorescence polarization, 2 h; Neutrophil cytosol factor 1 (Homo sapiens), P14598; inhibition, % at 24.7 µM;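 active means inhibition above about 30%, limit read from the data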;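 further: 0% = p47phox with labelled peptide and 100% = labelled peptide alone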
HMGR II inh – inhibitors of E. faecalis class II HMGR, primary screen, biochemical, Enterococcus faecalis; inhibition, % at 10 µM; AID 1066, 2008; HMG-CoA reductase (Enterococcus faecalis, mvaE); purified E. faecalis HMGR, NADPH absorbance 340 nm kinetic; 190,000 tested, 0.41% active;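 active means inhibition above a set limit, the median over all tested compounds plus 3 SD, cut at about 9.5% in these data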;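 further: enzyme runs in reverse so mevalonate oxidation gives rising NADPH absorbance; 0% = complete reaction with DMSO and 100% = background rate lacking mevalonate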
Numbers without * were called inactive; · = no result shown; [ ] = dose if it differs, or a comment. Shown are actives, neighbours in structure and some others; about 1.9% of the full set was active somewhere.

SMILES	14-3-3 Bad inh	dFosB act	NCF1 inh	HMGR II inh
COc1ccc(C(C(=O)NC2CCCC2)N(C(=O)c2snc(C(N)=O)c2N)c2cccc(O)c2)cc1 (stereo not drawn)	·	-4.0	·	·
O=C(CCN1C(=O)c2ccc([N+](=O)[O-])cc2C1=O)Nc1ccc(O)cc1C(=O)O	-13.2	1.9	6.0	0.8
Nc1nc(NCCCN2CCOCC2)nc(Nc2ccc(F)cc2)c1[N+](=O)[O-]	30.0	30.8*	-12.4	-4.8
C=CCNCCCCOc1c(Cl)cc(C)cc1Br	27.3	0.3	2.1	-14.3
COc1ccc(/C=C2\SC(=S)N(C(Cc3ccccc3)C(=O)O)C2=O)cc1 (stereo not drawn)	7.9	-7.2	-4.3	-1.4
O=C(CNC(=S)N(CCCN1CCOCC1)Cc1cccs1)NC1CCCC1	-9.1	-15.9	34.6*	-0.3
COc1cc2cc(CN(CCO)C(=O)c3cccs3)c(=O)[nH]c2cc1OC	-4.8	-0.5	3.0	0.3
COc1ccc(C2NCCc3c2[nH]c2ccccc32)cc1COc1ccc(F)cc1 (stereo not drawn)	17.8	61.8*	22.7	-11.7
Cc1ccc(S(=O)(=O)Nc2cc(C)c(O)cc2C)cc1	-1.2	5.1	-0.2	-9.1
O=C(CN1CC(=O)Nc2ccccc21)NCCc1ccc(Cl)cc1Cl	-3.4	-3.7	-11.3	3.0
NC(=Nc1ccc(Br)cc1)c1ccccc1	·	0.9	·	·
O=C(O)c1cc(-c2ccc(O)cc2)on1	79.3*	-1.1	4.8	-4.7
COc1cc(OC)c(C2N(c3ccccn3)C(=O)C3CCCN32)cc1OC (stereo not drawn)	-7.3	-0.5	-0.7	-1.9
CCOc1ccc2nc(COC(=O)c3ccco3)c(C(C)=O)[n+]([O-])c2c1	17.5	-8.9	47.6*	-4.2
O=C(Nc1nnc(-c2ccccc2F)s1)Nc1ccccc1F	-9.4	-4.4	-10.2	-4.0
O=[N+]([O-])c1ccc(C(=Nc2cccc3ccccc23)N2CCOCC2)cc1	97.1*[fluorescence artefact?]	-1.6	-11.3	-23.0
Cc1ccc2nc(-c3cc(N)cc(N)c3)oc2c1	-14.2	-9.5	-17.9	13.6*
COc1ccc2sc(N(CCCN(C)C)C(=O)c3ccc(S(=O)(=O)N4CCCC4)cc3)nc2c1	·	-7.9	·	·
CCOC(=O)CC1(C)SC(NC(C)=O)=NN1C(C)=O (stereo not drawn)	-4.2	0.4	1.9	0.8
Cc1noc(C)c1C(=O)N1CCCc2ccccc21	2.3	-0.4	53.0*	-0.2
Cc1cc(Nc2ccc3c(c2)OCCO3)c2ccccc2n1	2.0	7.5	-18.3	-4.4
Cc1[nH]n(-c2ccc(F)cc2)c(=O)c1/C=N/c1sc2c(c1C#N)CCCC2	80.8*	-1.7	-17.0	0.4
O=S(=O)(c1ccccc1)N1CCN(Cc2ccccc2)CC1	·	-0.9	·	·
COc1ccc(NS(=O)(=O)c2ccc3c(c2)CCO3)cc1	73.8*	7.9	-82.6	·
Cc1cc(Br)ccc1OCCN1CCCC1	·	-0.6	·	·
SMILES	14-3-3 Bad inh	dFosB act	NCF1 inh	HMGR II inh
O=C(c1ccco1)N1CCN(Cc2nc(Cc3ccccc3)no2)CC1	4.0	2.4	131.0*	-2.9
CC(=O)c1cc(CN2CCC(C(=O)Nc3ccc(-n4nc(C)cc4C)cc3)CC2)cs1	·	-13.0	·	·
Cc1cc2nc(-c3ccccc3O)[nH]c2cc1C	·	11.2	·	·
Cc1cccc(NC(=O)c2ccccc2NC(=O)Cc2ccccc2)c1C	7.6	-5.0	-8.7	-4.5
CC(=O)N1CCN(c2ccccc2NC(=O)COc2ccc(Br)cc2)CC1	-0.5	-1.7	2.6	12.6*
O=C(O)c1ccn(Cn2cnc3ccccc32)n1	75.8*	-4.3	7.8	-7.2
c1ccc2[nH]c(CN3CCOCC3)nc2c1	2.0	0.8	-2.3	1.7
S=c1[nH]nc(-c2cccc(Cl)c2)n1/N=C/c1ccc(-c2ccccc2Br)o1	17.0	41.9*	-16.5	·
CC(c1nc2ccccc2n1Cc1ccccc1)N1CCCCC1 (stereo not drawn)	·	2.2	·	·
CCN(CC)CCOc1cc2c(nn1)Oc1ccccc1N2C	82.9*	5.8	-7.0	-5.6
COc1ccc(-c2nc(CC(=O)O)cs2)cc1	0.3	1.4	-13.4	0.4
C=CCN1C(=O)C2(NNc3ccccc3O2)c2ccccc21 (stereo not drawn)	-0.9	-9.3	-41.7	-7.3
C(#CCN1CCOCC1)COC(c1ccccc1)c1ccccc1	72.2*	4.9	-8.7	-2.7
COc1cccc(Cn2nnc(C(=O)Nc3cc(Cl)ccc3OC)c2N)c1	3.7	2.2	-19.4	0.1
COc1ccc(/C=N/NC(=S)Nc2ccccc2)cc1COc1ccc(F)cc1F	7.1	-16.5	-5.1	-4.2
O=C(c1ccc(F)cc1)C1CCN(C(=S)NCC2CCCO2)CC1 (stereo not drawn)	-14.2	-1.7	-42.5	11.6*
O=C(N=Nc1c(O)[nH]c2ccccc12)c1cc(-c2ccc(F)cc2)n[nH]1	59.2	62.8*	4.8	2.2
CCOC(=O)c1ccccc1NC(=O)c1c(F)c(F)c(F)c(F)c1F	81.1*	-2.9	-6.9	-1.4
Cc1c(Nc2nc(-c3cccc([N+](=O)[O-])c3)cs2)c(=O)n(-c2ccccc2)n1C	87.8*	-17.8	3.7	-3.8
COC(=O)c1ccc(COc2ccc3c(C)c(C)c(=O)oc3c2C)o1	19.6	·	72.2*	4.3
COC(=O)c1cccc(NC(=S)Nc2ccc(Cl)c(Cl)c2)c1	12.1	0.1	-22.4	·
CNS(=O)(=O)c1ccc(OC)c(-c2nnc3c4ccccc4c(C)nn23)c1	91.7*	-6.0	12.1	-0.9
NS(=O)(=O)c1ccc(NC(=O)c2ccc(CNS(=O)(=O)c3cc(C(F)(F)F)ccc3Cl)cc2)cc1	-2.1	107.8*	·	1.6
COc1ccccc1C(=O)Nc1ccc(C(=O)/C=C/c2cccs2)cc1	-4.1	-5.3	-10.4	-0.7
CC1CC(C)CN(C(=O)c2ccc3nc[nH]c3c2)C1 (stereo not drawn)	·	-0.1	·	·
CCOC(=O)c1c(C)[nH]c(C(=O)OCc2ccccc2)c1C	·	-16.2	·	·
CCn1c(C)nnc1SCC(=O)Nc1ccccc1Cl	·	-2.1	·	·
O=C(Cc1cccc2ccccc12)NN1C(=O)/C(=C\c2cccnc2)SC1=S	-5.1	140.7*	-5.3	·
Cc1ccc(C)c2nc(SCC(=O)Nc3ccc4c(c3)OCO4)c(C#N)cc12	-5.2	-1.0	-13.4	·
